These results are taken from PubChem BioAssay (Tox21).

Assay [1] in a line: qHTS assay for small molecule agonists of the p53 signaling pathway (AID 651631; calls by dose curve; also: nearly all actives have a fitted effect of over 15% in size). A digest of the protocol:
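Beta-lactamase reporter activity under p53 response elements was quantified in HCT-116 cells by FRET fluorescence, following 16 h incubation with test compounds at 37 °C and 2 h substrate development at room temperature.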

Assay [2] in a line: qHTS assay for small molecule agonists of the p53 signaling pathway - cell viability (AID 651633; calls by dose curve;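 also: p53RE-bla HCT reporter cells with a stable beta-lactamase p53 reporter; series mostly up to about 83 µM; nearly all actives have a fitted effect of over 30% in size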). A digest of the protocol:
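p53RE-bla cells, seeded at 4,000 per well and rested 5 h at 37 C/5% CO2, received compounds in DMSO for 16 h at 37 C. CellTiter-Glo was then added, and luminescence was read after 30 min at room temperature to gauge cytotoxicity.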

Assay [3] in a line: qHTS assay for small molecule disruptors of the mitochondrial membrane potential (AID 720635). Also: potency is read from the fitted curve at half-maximal effect. The method in brief:
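HepG2 cells (2,000/well) attached overnight at 37C, then took compound for 1 hr at 37C, 5% CO2. Mito-MPS dye was added for 30 min; fluorescence was read at 490/535 nm (monomers) and 540/590 nm (aggregates).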

Assay [4] can be described thus: qHTS assay to test for compound auto fluorescence at 590 nm (red) in HepG2 cells (AID 720674). The method in brief: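 Intrinsic compound fluorescence in the red window (Ex/Em 540/590 nm) is measured in attached HepG2 cells exposed for 1 hr, DMSO vehicle as baseline, benchmarked to Rose Bengal sodium.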
The nature of assay [5]: qHTS assay to test for compound auto fluorescence at 535 nm (green) in HepG2 cells (AID 720675).
Assay [6] can be described thus: qHTS assay to test for compound auto fluorescence at 460 nm (blue) in HEK293 cells (AID 720678). The method in brief: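 HEK293, 2,000 cells/well, 10% dialyzed FBS; attach 4-5 hr 37C; pin compound or DMSO; o/n 37C/5% CO2; fluorescence 405/460 nm; triamterene-equivalent units.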
A short description of assay [7]: qHTS assay to test for compound auto fluorescence at 590 nm (red) in HEK293 cells (AID 720679). The method in brief:
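Intensity at 540nm excitation and 590nm emission is reported as Rose Bengal sodium-equivalent autofluorescence. Measurements followed overnight exposure (37C, 5% CO2) of HEK293 cells, 2,000 per well, to 23 nL compound.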

Assay [8] in a line: qHTS assay to test for compound auto fluorescence at 535 nm (green) in HEK293 cells (AID 720680).
Assay [9] can be described thus: qHTS assay to test for compound auto fluorescence at 460 nm (blue) in HEK293 cell free culture (AID 720681). The method in brief: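 Test compounds were pinned into cell-free culture medium (DMEM with 10% FBS) and fluorescence was read directly at Ex/Em 405/460 nm. Signals were expressed as fluorescence equivalents of triamterene, with DMSO vehicle as control.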
Assay [10] is described as follows: qHTS assay to test for compound auto fluorescence at 535 nm (green) in HEK293 cell free culture (AID 720682). The method in brief: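 Each library compound, or DMSO control, is added by pintool to medium alone, comprising DMEM and 10% FBS. Emission at 535 nm following 485 nm excitation is quantified against fluorescein.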
Assay [11] is described as follows: qHTS assay to test for compound auto fluorescence at 590 nm (red) in HEK293 cell free culture (AID 720683). The method in brief:
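Tox21 10K library compounds were pinned into cell-free DMEM with 10% FBS and fluorescence was read at excitation 540 nm. Activity is expressed as Rose Bengal sodium equivalency.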

Assay [12] is described as follows: qHTS assay to test for compound auto fluorescence at 590 nm (red) in HepG2 cell free culture (AID 720684). A digest of the protocol: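 Measured in medium alone (MEM containing 10% FBS) following pintool addition of compound; emission at 590 nm with 540 nm excitation, referenced to Rose Bengal sodium.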
Assay [13] is described as follows: qHTS assay to test for compound auto fluorescence at 460 nm (blue) in HepG2 cell free culture (AID 720685). The method in brief:
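Compound (23 nL) or DMSO pinned into cell-free MEM with 10% FBS; blue fluorescence read at 405/460 nm excitation/emission, expressed as auto-fluorescence equivalency to triamterene.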

Assay [14] in a line: qHTS assay to test for compound auto fluorescence at 535 nm (green) in HepG2 cell free culture (AID 720686).
Assay [15] in a line: qHTS assay to test for compound auto fluorescence at 460 nm (blue) in HepG2 cells (AID 720687). The method in brief: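 Cells (2,000/well in MEM with 10% FBS) attached overnight at 37 C, then were exposed to compound or DMSO for 1 hr at 37 C, 5% CO2. Fluorescence read at Ex/Em 405/460 nm, expressed as triamterene-equivalent signal.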
Assay [16] has as its target Glucocorticoid receptor (Homo sapiens) (UniProt P04150). Description: qHTS assay to identify small molecule antagonists of the glucocorticoid receptor (GR) signaling pathway (AID 720692; active = well fitted inhibition curve with a large enough effect in the signal ratio in the repeat runs, not every such curve was filed as active; the % refers to the signal ratio). A digest of the protocol:
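Dexamethasone (5 nM final) stimulated a stably integrated GRE-beta-lactamase reporter in HeLa cells during 18 h co-incubation with compounds; signal was quantified as fluorescence intensity of B/G FRET substrate after 2 h.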

Assay [17] in a line: qHTS assay for small molecules that induce genotoxicity in human embryonic kidney cells expressing luciferase-tagged ATAD5 - cell viability (AID 651634; calls by dose curve; also: nearly all actives have a fitted effect of over 25% in size; also: potency is read from the fitted curve at half-maximal effect). The method in brief: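 Seeding of 2,000 HEK293T ATAD5-luciferase cells per well preceded pin-tool compound transfer. Plates sat 15.5 hr at 37C under 5% CO2, then fluorescence was read after 30 min with CellTiter-Fluor.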
The target of assay [18] is Glucocorticoid receptor (Homo sapiens) (UniProt P04150). Description: qHTS assay to identify small molecule agonists of the glucocorticoid receptor (GR) signaling pathway (AID 720691; active = well fitted activation curve with a large enough effect in the signal ratio in the repeat runs, not every such curve was filed as active; the % refers to the signal ratio). A digest of the protocol: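 Reporter read-out: fluorescence intensity following 2 h room-temperature LiveBLAzer B/G FRET substrate loading. Prior step: GR-bla HeLa cells held 4 h, then treated 18 h at 37 C.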
Glucocorticoid receptor (Homo sapiens), sequence (P04150 whole entry, looked up): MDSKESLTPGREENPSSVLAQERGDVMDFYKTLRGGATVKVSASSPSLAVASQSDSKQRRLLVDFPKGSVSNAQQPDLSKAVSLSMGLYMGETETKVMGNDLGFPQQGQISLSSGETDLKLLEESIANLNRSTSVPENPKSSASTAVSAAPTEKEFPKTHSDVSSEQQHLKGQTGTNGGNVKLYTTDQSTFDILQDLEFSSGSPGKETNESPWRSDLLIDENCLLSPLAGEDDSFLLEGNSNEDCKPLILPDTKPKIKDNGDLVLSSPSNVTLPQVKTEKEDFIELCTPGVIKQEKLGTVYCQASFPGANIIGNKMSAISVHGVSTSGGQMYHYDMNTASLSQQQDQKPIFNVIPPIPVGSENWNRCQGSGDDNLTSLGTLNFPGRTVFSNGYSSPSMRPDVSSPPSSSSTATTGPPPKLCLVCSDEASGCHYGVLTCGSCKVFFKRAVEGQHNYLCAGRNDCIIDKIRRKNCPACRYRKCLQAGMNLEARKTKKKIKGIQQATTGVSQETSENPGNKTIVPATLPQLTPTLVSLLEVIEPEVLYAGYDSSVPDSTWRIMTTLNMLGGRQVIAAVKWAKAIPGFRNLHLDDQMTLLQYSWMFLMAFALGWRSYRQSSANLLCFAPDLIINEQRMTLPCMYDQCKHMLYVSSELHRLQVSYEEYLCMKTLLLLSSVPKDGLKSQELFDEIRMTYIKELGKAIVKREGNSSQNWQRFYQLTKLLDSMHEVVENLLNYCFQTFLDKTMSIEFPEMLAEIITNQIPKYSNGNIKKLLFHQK

Assay [19] can be described thus: qHTS assay for small molecule disruptors of the mitochondrial membrane potential - cell viability (AID 720634; calls by dose curve;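 also: human HepG2 liver cancer cells; series mostly up to about 83 µM; nearly all actives have a fitted effect of over 20% in size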). A digest of the protocol: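 Measuring cytotoxicity alongside mitochondrial potential, the screen quantified ATP by luminescence in HepG2 cells after 1 hr compound incubation and a 30 min room-temperature CellTiter-Glo step.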
Assay [20] can be described thus: qHTS assay for small molecules that induce genotoxicity in human embryonic kidney cells expressing luciferase-tagged ATAD5 (AID 651632). Also: potency is read from the fitted curve at half-maximal effect; nearly all actives have a fitted effect of over 15% in size. A digest of the protocol: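 Reporter cells (HEK293T) express luciferase-tagged ATAD5, a protein that accumulates after DNA damage. Treat 16 hr at 37C/5% CO2, add Amplite, wait 30 min at RT, and read luminescence.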

Values joined by “and” are separate entries in the source; they are usually repeats but may differ in a detail not shown here. Identical values can stand only once. Inconclusive results are not listed. Active and inactive are the calls of the source. Unless noted, calls follow the shape of the dose curve; as a rule, active = well fitted curve in the direction sought with a large enough effect in the repeat runs; inconclusive = weak or mixed curves; inactive = no such curve, though single readings can be large; an effect the other way counts as inactive or inconclusive.

Take `NC(=O)N/N=C/c1ccc([N+](=O)[O-])o1`: the Potency entry in [1], in assay [2] and in assay [16] was “inactive” in each case. The Potency in assay [3] was 15.4 µM (active). Moreover, the result in assay [4], in [5], in assay [6], in assay [7], in assay [8] and in assay [9] was inactive. The outcome in assay [10], in assay [11], in assay [12], in assay [13], in assay [14] and in [15] was inactive.

Consider `O=C1OC(c2ccc(O)cc2)(c2ccc(O)cc2)c2ccccc21`, for which the Potency entry in assay [2] and in assay [17] was “inactive” in each case. Besides, the Potency in assay [3] is 21.1 µM (active) and 48.2 µM (active) and 68.6 µM (active). Moreover, the call in assay [4], in [5], in assay [6], in assay [7], in assay [8] and in [9] was inactive. Further, the compound was classed as inactive in assay [10], in assay [11], in assay [12], in assay [13], in [14] and in assay [15].

In the case of `O=C(OCc1ccccc1)c1ccccc1`, the Potency result in [2], in assay [17], in assay [3] and in assay [16] was “inactive” in each case. Besides, the outcome in assay [4], in assay [5], in assay [6], in assay [7], in [8] and in assay [9] was inactive. The call in [10], in [11], in [12], in assay [13], in assay [14] and in [15] was inactive.

Turning to `CN/C(=C\[N+](=O)[O-])NCCSCc1ccc(CN(C)C)o1`, the Potency result in assay [1], in [2], in assay [3], in [18] and in assay [16] was “inactive” in each case. In addition, the result in assay [4], in [5], in assay [6], in [7], in [8] and in [9] was inactive. The call in [10], in assay [11], in assay [12], in assay [13], in assay [14] and in assay [15] was inactive.

Regarding `COC1=CC(=O)C[C@@H](C)[C@]12Oc1c(Cl)c(OC)cc(OC)c1C2=O`, the Potency result in [17], in assay [19], in [3] and in assay [16] was “inactive” in each case. Further, the compound was classed as inactive in assay [4], in assay [5], in assay [6], in [7], in assay [8] and in [9]. Moreover, the compound was called inactive in assay [10], in assay [11], in [12], in assay [13], in assay [14] and in assay [15].

For the compound `Nc1ccc(N=Nc2ccccc2)c(N)n1`, the Potency in assay [20] is 11.9 µM (active) and 8.68 µM (active) and 9.69 µM (active); in [17] it was 23.7 µM (active) and 54.8 µM (active); in assay [3], 10.6 µM (active) and 30.8 µM (active) and 19.3 µM (active). The Potency entry in assay [2] is “inactive”. Further, the call in assay [4], in assay [5], in [6], in [7], in [8] and in assay [9] was inactive. Further, the compound was classed as inactive in assay [10], in assay [11], in assay [12], in assay [13], in assay [14] and in assay [15].

For `COC(=O)c1ccc(O)cc1`, the Potency entry in assay [1], in assay [2], in assay [17] and in assay [16] was “inactive” each time. In addition, the result in assay [4], in assay [5], in assay [6], in [7], in [8] and in assay [9] was inactive. For the same compound, the compound was classed as inactive in assay [10], in assay [11], in assay [12], in assay [13], in assay [14] and in assay [15].
